The panel holds about 83,000 compounds, 20% with a hit somewhere; the sample as a whole holds those more often.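 In brief: 96-well plates, 48 h treatment, single concentration, percent growth endpoint.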 A number with no mark means an inactive call. Active and inactive are the calls of the source. How the source made its calls: active means growth percent below 10; inactive means the rest.

This note sets out measurements from PubChem BioAssay (NCI).

Holding throughout (test): NCI-60 one-dose screen, 48 h (100 = growth as untreated, 0 = no growth, -100 = all killed)
Holding throughout (settings): 10 µM unless noted

In assay [1] the test system is NCI-H23 lung.
Assay [2] concerns NCI-H226 lung.
Assay [3] relates to NCI-H322M lung.
The subject of assay [4] is HOP-62 NSCLC.
Assay [5] has as its system NCI-H460 lung.
Assay [6] has as its system HOP-92 NSCLC.
The test system of assay [7] is NCI-H522 lung.
The subject of assay [8] is A549/ATCC NSCLC.
Assay [9] has as its system 786-0 renal.
In assay [10] the test system is COLO 205 colon.
In assay [11] the test system is K-562 leukemia.
Assay [12] deals with MALME-3M melanoma.
In assay [13] the test system is MDA-MB-231 breast.
Assay [14] has as its system RXF 393 renal.
Assay [15] concerns SF-295 CNS.
Assay [16] deals with SF-539 CNS.
In assay [17] the test system is UACC-257 melanoma.
The test system of assay [18] is M14 melanoma.
The test system of assay [19] is DU-145 prostate.
For assay [20], the system named is SF-268 CNS.

Take `O=C(CSc1nc2ccccc2[nH]1)Nc1ccc(-c2nc3ccccc3s2)c(Cl)c1`: the growth in assay [1] is -32.5% (active); in assay [2] it was 40.3%; in [3] it was 64.9%; in assay [4] it was 10.2%; in assay [5], -4.98% (active); in assay [6] it was -11.9% (active). In addition, the growth in assay [7] was -9.43% (active); in assay [8], -33.7% (active); in [9], -72.9% (active); in assay [10], 19.5%; in [11] it was 20.4%; in [12], 2.26% (active). The growth is -36.8% (active) in [13]; 21.8% in assay [14]; 3.63% (active) in [15]; -88.6% (active) in assay [16]; 16% in assay [17]; -58.1% (active) in [18].

With `Cc1nc2c3c(ncn2n1)Oc1c(c(=O)[nH]c2ccccc12)C3c1ccc(Cl)cc1` (stereo unspecified), the growth is 103% in assay [1]; 98% in assay [2]; 100% in [3]; 87.3% in assay [4]; 101% in [5]; 74.2% in [6]. Moreover, the growth in assay [7] was 87.6%; in [8], 97.4%; in [10], 107%; in [19] it was 112%; in assay [11], 94.3%; in [12] it was 105%. Further, the growth in assay [13] was 87.9%; in [14], 113%; in [20], 85.7%; in assay [15], 96.2%; in assay [16], 93.4%; in assay [17], 105%. Further, the growth in assay [18] is 105%.

Turning to `CC(=O)Oc1csc(N(C(C)=O)c2cccc(C(F)(F)F)c2)n1`, the growth is 94.7% in assay [1]; 93.3% in [2]; 99% in assay [3]; 94.4% in [4]; 102% in [5]; 45.7% in [6]. Further, the growth was 83.1% in [7]; 92.3% in assay [8]; 107% in assay [10]; 99.2% in [19]; 105% in assay [11]; 88.8% in [12]. The growth is 71.9% in assay [13]; 103% in [14]; 88.9% in assay [20]; 96.5% in assay [15]; 91% in [16]; 88.5% in [17]. Moreover, the growth in [18] was 77.7%.

For `CCOC(=O)CN1/C(=N/c2sc3c(c2C(=O)OCC)CCN(C(=O)OCC)C3)SC(=O)/C1=C\C(=O)OC`, the growth is 95.8% in [1]; 92.2% in assay [2]; 98.4% in [3]; 92.4% in [4]; 99.9% in assay [5]; 74.5% in [6]. For the same compound, the growth in [7] was 76.4%; in assay [8], 90.4%; in assay [10], 101%; in assay [19], 104%; in assay [11] it was 64.2%; in assay [12] it was 101%. Besides, the growth in assay [13] was 89.2%; in assay [14] it was 90.9%; in assay [20], 90.8%; in [15], 98%; in assay [16] it was 93.9%; in assay [17] it was 92.8%. Further, in assay [18], the growth is 95%.

Turning to `CCCCOc1ccc(/C=C2/SC(N3CCOCC3)=NC2=O)cc1OCC`, the growth in assay [1] is 98.6%; in [2], 92%; in assay [3], 94.3%; in [4], 104%; in assay [5], 99.5%; in assay [6], 70.7%. The growth in [7] was 75%; in assay [8], 96%; in assay [10] it was 113%; in [19], 99.4%; in assay [11], 86.4%; in assay [12], 93.1%. Moreover, the growth is 83.8% in assay [13]; 94.6% in [14]; 99.2% in assay [20]; 100% in [15]; 86.4% in [16]; 108% in [17]. The growth in assay [18] was 91.8%.

Take `O=C(Nc1ccc(NCCN2CCOCC2)nc1)c1ccc([N+](=O)[O-])cc1`: the growth is 100% in assay [1]; 109% in assay [2]; 107% in [3]; 103% in assay [4]; 110% in [5]; 103% in [6]. Further, the growth in [8] is 98.3%; in assay [9], 104%; in [10], 110%; in [19] it was 106%; in assay [11], 103%; in assay [12], 105%. In addition, the growth is 103% in [13]; 124% in assay [14]; 103% in assay [20]; 91.3% in [15]; 95.6% in assay [16]; 93.1% in [17]. For the same compound, the growth in assay [18] was 105%.

For `CCN(CC)CCCC(C)Nc1c2ccc(Cl)cc2nc2cc(OC)c(OC)cc12` (stereo unspecified), the growth in assay [1] was 21%; in assay [2], 32.3%; in assay [3] it was 0.383% (active); in assay [4], 32.3%; in assay [5], -31.6% (active); in assay [6] it was -9.58% (active). Also, the growth was 4.12% (active) in assay [8]; 38.6% in assay [9]; -33.6% (active) in [10]; 22.6% in [19]; -16.4% (active) in assay [11]; -74.1% (active) in assay [12]. Moreover, the growth in [13] is -34.3% (active); in assay [14] it was -13.4% (active); in [20] it was 33.9%; in [15], 44.5%; in assay [16], -87.9% (active); in assay [17], 46.9%. Moreover, the growth in [18] was -73.7% (active).

Take `CCN(CC)CCOC(=O)C(c1ccccc1)(c1ccccc1)C(C)C`: the growth in assay [1] is 90.2%; in assay [2] it was 92.9%; in assay [3], 82.3%; in [4], 83.2%; in assay [5] it was 92%; in [6], 77.7%. Also, the growth is 86.6% in assay [7]; 80% in assay [8]; 66.3% in assay [10]; 99% in assay [19]; 85.7% in [11]; 95.1% in assay [12]. Further, the growth in [13] was 74.3%; in [14], 95.6%; in assay [20], 86.1%; in [15] it was 91.1%; in assay [16] it was 107%; in [17], 63.2%. For the same compound, the growth in assay [18] was 106%.
